Assay results as given in PubChem BioAssay (NCATS).
Where “and” joins values, the source holds several entries; their conditions need not be identical. Equal entries are not always repeated. Records with an inconclusive call do not appear. Unmarked numbers belong to inactive results. Calls of active or inactive are those of the source. Unless noted, calls come from the whole dose curve; as a rule, active = well fitted activation curve with a large enough effect; inconclusive = small, poorly fitted or top-dose-only effect; inactive = flat fitted curve, though single readings scatter.

target: Tumor necrosis factor (Homo sapiens) (UniProt P01375); experiment: qHTS assay to identify small molecules that stimulate Tumor Necrosis Factor-alpha (TNF-alpha) secretion (AID 651757; active = well fitted curve in the direction sought with a large enough effect in the signal ratio; the % refers to the signal ratio; note: 0% is about no effect); settings: Human cells, HTRF 665/615 ratio; series mostly up to 92.2 µM
In short: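 THP-1 cells (3000/well) exposed to compounds 17 hrs at 37 C. Secreted TNF-alpha detected by HTRF with cryptate- and XL665-labeled anti-TNF-alpha antibodies after 3 hr at room temperature.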

Chain of Tumor necrosis factor (Homo sapiens) (P01375 whole entry, looked up): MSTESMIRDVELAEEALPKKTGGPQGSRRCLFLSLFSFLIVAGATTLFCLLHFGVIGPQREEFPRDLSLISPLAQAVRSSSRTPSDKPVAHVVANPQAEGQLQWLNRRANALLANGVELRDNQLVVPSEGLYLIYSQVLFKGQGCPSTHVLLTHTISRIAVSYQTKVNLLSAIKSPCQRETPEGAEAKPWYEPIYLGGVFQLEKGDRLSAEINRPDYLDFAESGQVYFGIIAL

SMILES	outcome
CC12CCC(CC1)C(C)(C)O2	inactive
O=C1c2c(O)cccc2Cc2cccc(O)c21	inactive
Cc1c(O)cccc1C(=O)N[C@@H](CSc1ccccc1)[C@H](O)CN1C[C@H]2CCCC[C@H]2C[C@H]1C(=O)NC(C)(C)C	inactive
CC1(C)[C@@H]2CC[C@@]1(C)C(=O)C2	inactive
CN(C)CCC=C1c2ccccc2CCc2ccccc21	inactive
C[C@]12C[C@H](O)[C@H]3[C@@H](CCC4=CC(=O)CC[C@@]43C)[C@@H]1CC[C@@H]2C(=O)CO	inactive
NCCNCCNCCNCCN	inactive
Nc1ccc(S(=O)(=O)Nc2nccs2)cc1	inactive
NCCNCCNCCN	inactive
NC(=O)c1ncn([C@@H]2O[C@H](CO)[C@@H](O)[C@H]2O)n1	inactive
[Cl][In]([Cl])[Cl]	inactive
COc1ccccc1O	inactive
Oc1cccc(O)c1	inactive
CCCCOC(=O)c1ccc(O)cc1	inactive
CCCCCCCCCCCCOS(=O)(=O)O	inactive
O=C1O[C@H]([C@@H](O)CO)C(O)=C1O	inactive

tested on: not listed separately; experiment: qHTS assay to identify small molecules that stimulate interleukin-8 (IL-8) secretion (AID 651758; active = well fitted activation curve with a large enough effect in the signal ratio; the % refers to the signal ratio; note: 0% is about no effect); settings: HTRF ratio (665/615); series mostly up to 92.2 µM
Description: National Center for Advancing Translational Sciences [NCATS]
NIH Chemical Genomics Center [NCGC]
National Institutes of Environmental Health Sciences [NIEHS]
National Toxicology Program [NTP]
Interleukin-8 is a 8 kDa chemokine produced by macrophages and other cells like epithelial cells that is often associated with inflammation. Interleukin-8 secretion is a key parameter in localized inflammation. There is a growing concern for some of environmental chemicals which may contribute the increasing the incidence of inflammation. A homogeneous IL-8 assay using Time Resolved fluorescence (HTRF) technology based on Time Resolved Fluorescent Resonance Energy Transfer (TR-FRET) allows to measure IL-8 secreted from the cells in a 1536-well plate format.
THP-1 cells were dispensed at 2000 cells/5ul/well in 1536-well white solid plates. After addition of 23 nl of compound, positive controls and DMSO only, the assay plates were incubated at 37 C for 16 hrs, followed by addition of 5 uL of mixture of cryptate labeled and XL665 labeled anti-IL-8 antibodies. After the assay plates were incubated at room temperature for 1-3 hrs, the plates were measured by an EnVision plate reader.

SMILES	outcome
NC(=O)N/N=C/c1ccc([N+](=O)[O-])o1	inactive
O=C1c2c(O)cccc2Cc2cccc(O)c21	inactive
COC(=O)C1=C(C)NC(C)=C(C(=O)OC)C1c1ccccc1[N+](=O)[O-]	inactive
NCCNCCNCCN	inactive
CCCCCCCCCCCCOS(=O)(=O)O	inactive

tested on: not listed separately; experiment: qHTS assay for environmental chemicals that activate the Aryl hydrocarbon Receptor (AhR) signaling pathway (AID 651777); settings: 1A2-DRE human hepatoma cells, luciferase, 24 h; active compounds read high; note: % of control where 0% means no effect; nearly all actives have a fitted effect of over 15% in size
In short: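 Quantitative HTS in stably transfected human liver-derived cells whose luciferase gene sits downstream of the CYP1A2 promoter and dioxin response element. After 24 hr exposure at 37 C, One-Glo luminescence was measured.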

SMILES	activation
NC(=O)N/N=C/c1ccc([N+](=O)[O-])o1	5.25% and 3.59%
CCCCC(CC)COC(=O)c1ccccc1O (stereo not drawn)	-0.423%
CC12CCC(CC1)C(C)(C)O2	-0.144%
Cc1cccc(Nc2cc(Cl)nc(SCC(=O)O)n2)c1C	-1.86%
CC(O)CN(CCN(CC(C)O)CC(C)O)CC(C)O (stereo not drawn)	0.546%
O=C1c2c(O)cccc2Cc2cccc(O)c21	-0.232%
CCOC(=O)c1ccc(O)cc1	6.21%
CC1=C(/C=C/C(C)=C/C=C/C(C)=C/C(=O)O)C(C)(C)CCC1	4.57% and 7.11%
CC(O)COc1ccccc1 (stereo not drawn)	1.38%
Cc1c(O)cccc1C(=O)N[C@@H](CSc1ccccc1)[C@H](O)CN1C[C@H]2CCCC[C@H]2C[C@H]1C(=O)NC(C)(C)C	-9.16%
CC1(C)[C@@H]2CC[C@@]1(C)C(=O)C2	1.1%
CN(C)CCOC(C)(c1ccccc1)c1ccccn1 (stereo not drawn)	-1.5%
CN(C)CCC=C1c2ccccc2CCc2ccccc21	-1.66% and 0.429%
C[C@]12C[C@H](O)[C@H]3[C@@H](CCC4=CC(=O)CC[C@@]43C)[C@@H]1CC[C@@H]2C(=O)CO	-0.656% and -0.0877%
Cc1cc(CC(=O)O)n(C)c1C(=O)c1ccc(Cl)cc1	0.224%
NCCNCCNCCNCCN	-0.491% and -2.35%

SMILES	activation
CN(C)CCCN1c2ccccc2CCc2ccccc21	-0.861%
Nc1ccc(S(=O)(=O)Nc2nccs2)cc1	-0.168%
C[C@]12CC[C@@H]3c4ccc(O)cc4CC[C@H]3[C@@H]1CCC2=O	0.316%
COC(=O)C1=C(C)NC(C)=C(C(=O)OC)C1c1ccccc1[N+](=O)[O-]	3.95%
CN(C)CCCN1c2ccccc2Sc2ccc(Cl)cc21	3.61%
NC(=O)c1ncn([C@@H]2O[C@H](CO)[C@@H](O)[C@H]2O)n1	0.173%
CNC(=O)Oc1ccc2c(c1)[C@]1(C)CCN(C)[C@@H]1N2C	2.6%
[Cl][In]([Cl])[Cl]	0.307%
COc1ccccc1O	0.592% and -0.634% and 2.1%
Oc1cccc(O)c1	2.18%
CC(CN1c2ccccc2Sc2ccccc21)N(C)C (stereo not drawn)	-0.788%
O=S(=O)(O)NC1CCCCC1	1.78%
CCCCOC(=O)c1ccc(O)cc1	6.66% and 14.1%
COc1ccc(Cl)cc1C(=O)NCCc1ccc(S(=O)(=O)NC(=O)NC2CCCCC2)cc1	1.06%
CCCCCCCCCCCCOS(=O)(=O)O	1.08% [middle of 4 runs]
O=C1O[C@H]([C@@H](O)CO)C(O)=C1O	0.758% and 0.0107%
